PMP22 txn prim: modulators of PMP22 gene transcription in S16 Schwann cells; 2% of 43,000 active; Potency, µM (doses to about 57.5 µM), inactives show top-dose activity change, negative = inhibition, actives largely listed as inhibitors; S16 Pmp22-F2sN Schwann cells, FLuc/NLuc coincidence luminescence, 24 h; active means clear falling dose curves in both reporters; inconclusive means both reporters move, but less clearly or upward; inactive means either reporter flat; the % is the NLuc reporter signal
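S16(c9) Schwann cells with FLuc/NLuc coincidence reporter in the Pmp22 3' UTR; compounds pin-transferred, 24 h at 37C. Dual-luciferase read: FLuc first, then NLuc after Stop&Glo, each 10 min at room temperature.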
p53null 39C kill: kills p53 null cells at the nonpermissive temperature | H1299 p53-null (neo) cells, 39C, ATPlite viability, 24 h | Potency, µM (top dose mostly 46.1 µM), inactives show at the highest dose activity, negative = cell killing, usual class: cytotoxic | 0.97% of 55,000 active;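 further: 0% = DMSO only and -100% = full killing by 100 µM tamoxifen; nearly all actives have a fitted effect of over 50% in size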
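Concentration-response (up to 46 uM) was run for 24 h at the nonpermissive 39C on H1299-p53A138V or H1299-neo cells. ATP content was measured with ATPlite luminescence. AC50 values were Hill-modeled after normalizing between DMSO and 100 uM tamoxifen killing.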
S16 viability: cytotoxicity in S16 Pmp22-F2sN Schwann cells. S16 Pmp22-F2sN Schwann cells viability, CellTiter-Glo, 24 h. Potency, µM (top dose mostly 57.5 µM), inactives show at the highest dose activity change, negative = cytotoxicity, most hits filed as cytotoxic. 0.48% of 43,000 active. AID 1508642; further: nearly all actives have a fitted effect of over 65% in size
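S16 Pmp22-F2sN Schwann cells (500-1,000/well) in phenol-red-free DMEM with 10% FBS received 23 nL compound by pin tool for 24 h at 37 °C. Viability was then read as CellTiter-Glo luminescence after 15 min at room temperature.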
pS6 MEF inh: inhibitors of mTORC1 signaling in Tsc2-/- p53-/- MEF cells; Tsc2-/- p53-/- MEF, phospho-rpS6 immunofluorescence/PI, 24 h; AID 493208; 0.78% of 44,000 active; Potency, µM (doses to about 38.3 µM), inactives show at the highest dose activity change, negative = inhibition, usual class: inhibitors;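 further: plate controls were DMSO for no effect and rapamycin for full effect; nearly all actives have a fitted effect of over 50% in size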
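Immunofluorescence of rpS6 phosphorylation in Tsc2-/-, p53-/- MEFs after 24 h compound exposure, normalized to propidium iodide signal. Activity is expressed as % positive cells, thresholded with 7.5 nM rapamycin.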
p53null 32C tox: kills p53 null cells at the permissive temperature; Potency, µM (top dose mostly 46.1 µM), for the others: at the highest dose activity change, negative = cytotoxicity, usual class: cytotoxic; 0.62% of 55,000 active; AID 903; H1299-neo p53 null cells, ATP luminescence, 24 h, 32C;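 further: 0% = DMSO only and -100% = full killing by 100 µM tamoxifen; nearly all actives have a fitted effect of over 55% in size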
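Cells lacking p53 (H1299-neo) are plated at 600 per well and allowed to settle overnight at 37C. Test compounds (up to 46 uM) are added and held 24 hours at 32C, then ATP is quantified by luminescence.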
SKOV3 invasion: inhibitors of ovarian cancer cell adhesion and invasion in omental model; SKOV3ip1-GFP adhesion/invasion on 3D omental model, fluorescence; Potency, µM (titrated, usually from 45.8 µM), inactives show at the top dose activity change, negative = inhibition, usual class: inhibitors; 0.1% of 46,000 active; AID 1963576;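 further: plate controls were DMSO wells for no effect and tomatine positive control wells for full effect; nearly all actives have a fitted effect of over 65% in size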
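A 3D layer of primary human omental fibroblasts, mesothelial cells, fibronectin and collagen I, grown 48 hr, received SKOV3ip1-GFP cells in serum-free medium plus compounds at 0.36-46 umol/L. After 2 hr RT and 16 hr 37 C, fixed adherent GFP cells were counted; normalized to DMSO and tomatine.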
Starred values were filed as active, the others as inactive. Hits are enriched below; roughly 3.1% of the tested compounds scored in any of these assays. Unless noted, the call rests on the fitted dose curve; in most records, active means well fitted curve in the direction sought with a large enough effect; inconclusive means small, poorly fitted or top-dose-only effect, or another doubt; inactive means no such curve, though single readings can be large; an effect the other way counts as inactive or inconclusive. Unless noted, on the % scale 0 is the no-effect control and ±100 the full control effect; potency means the concentration at half of the fitted maximal effect.

Screening O=C(NCCSc1c(-c2ccc(F)cc2)[nH]c2ccccc12)c1ccc(S(=O)(=O)N2CCOCC2)cc1 returned PMP22 txn prim inconclusive, p53null 39C kill 13%, S16 viability inconclusive, pS6 MEF inh 15µM*, p53null 32C tox 10% and SKOV3 invasion inconclusive.
For C[C@@H]1[C@@H](C(=O)C[C@H]2O[C@@H]3O[C@]4(C)CC[C@@H]5[C@H](C)CC[C@@H]([C@H]2C)[C@@]35OO4)O[C@@H]2O[C@]3(C)CC[C@H]4[C@H](C)CC[C@@H]1[C@@]24OO3 the results were SKOV3 invasion 3%.
`CC1=C2C[C@@H]3[C@@H](CC=C4C[C@@H](O)CC[C@@]43C)[C@@H]2CC[C@]12O[C@H]1C[C@H](C)CN[C@H]1[C@H]2C` gave SKOV3 invasion 20%.
For CCCCNc1ccncc1S(=O)(=O)NC(=O)NC(C)C the results were p53null 39C kill 13% and p53null 32C tox -6%.
`COc1ccc2nc(N3CCN(C(=O)CS(=O)(=O)c4ccc(C)cc4)CC3)sc2c1` gave PMP22 txn prim inconclusive, p53null 39C kill 85%, S16 viability inconclusive, pS6 MEF inh -7%, p53null 32C tox 10µM* and SKOV3 invasion -1%.
For COc1ccc(NC(=O)CCc2nc(C3=CCN(Cc4cccc(Cl)c4)CC3)no2)cc1OC the results were PMP22 txn prim -19%, p53null 39C kill 17%, S16 viability -21%, pS6 MEF inh 0%, p53null 32C tox 3% and SKOV3 invasion inactive.
For CC(C)(O)C=CC(=O)[C@](C)(O)[C@H]1[C@H](O)C[C@]2(C)[C@@H]3CC=C4[C@@H](C=C(O)C(=O)C4(C)C)[C@]3(C)C(=O)C[C@@]12C the results were SKOV3 invasion 1µM*.
Cc1ccc2oc(=O)c(-c3nc4ccc(C)cc4[nH]3)cc2c1 was read as PMP22 txn prim -10%, p53null 39C kill 20µM*, S16 viability -8%, pS6 MEF inh -9%, p53null 32C tox -29% and SKOV3 invasion -25%.
`CCCCNC(=O)c1cc(-c2cccnc2)nc2ccc(S(=O)(=O)NCCCC)cc12` gave PMP22 txn prim inconclusive, p53null 39C kill -2%, S16 viability 25µM*, pS6 MEF inh inconclusive, p53null 32C tox -9% and SKOV3 invasion -3%.
For Cc1c(N)nc([C@H](CC(N)=O)NC[C@@H](N)C(N)=O)nc1C(=O)N[C@H](C(=O)N[C@@H](C)[C@H](O)[C@@H](C)C(=O)N[C@@H](C(=O)NCCc1nc(-c2nc(C(=O)NCCC[S+](C)C)cs2)cs1)[C@@H](C)O)C(O[C@H]1O[C@H](CO)[C@H](O)[C@@H](O)[C@@H]1O[C@H]1O[C@H](CO)[C@@H](O)[C@H](OC(N)=O)[C@H]1O)c1cnc[nH]1 (some centres undefined) the results were SKOV3 invasion -27%.
Screening COC[C@H]1OC(=O)c2coc3c2[C@@]1(C)C1=C(C3=O)[C@@H]2CC[C@H](O)[C@@]2(C)C[C@@H]1OC(C)=O returned SKOV3 invasion 6%.
CCOC(=O)c1ccc(N2C(=O)c3n[nH]c(-c4cccs4)c3C2c2ccc(C(C)(C)C)cc2)cc1 (centres undefined) was read as PMP22 txn prim inconclusive, p53null 39C kill inconclusive, S16 viability -1%, pS6 MEF inh -2%, p53null 32C tox 33% and SKOV3 invasion 8%.
COc1ccc(C(=O)Nc2ccc(Cl)cc2C(=O)c2ccccc2)c(OC)c1 was read as PMP22 txn prim -16%, p53null 39C kill 20%, S16 viability 22%, pS6 MEF inh -18%, p53null 32C tox 1% and SKOV3 invasion -4%.
For Cc1cccn2c(=O)cc(COc3cccc(NC(=O)COc4ccc(F)cc4)c3)nc12 the results were PMP22 txn prim inconclusive, p53null 39C kill 13µM*, S16 viability inconclusive, pS6 MEF inh 13%, p53null 32C tox 13µM* and SKOV3 invasion 1%.
Screening COc1ccc(NC(=O)CCn2cnc3onc(-c4ccc(F)cc4)c3c2=O)cc1OC returned PMP22 txn prim 11µM*, p53null 39C kill 0%, S16 viability inconclusive, pS6 MEF inh inconclusive, p53null 32C tox 18% and SKOV3 invasion inactive.
`CCOc1ccc(N(C(C)C(=O)Nc2cc(Cl)ccc2OC)S(C)(=O)=O)cc1` (centres undefined) gave PMP22 txn prim inconclusive, p53null 39C kill 46%, S16 viability inconclusive, pS6 MEF inh 7.4µM*, p53null 32C tox 12% and SKOV3 invasion inconclusive.
CC(C)[C@]12O[C@@H]1[C@@H]1O[C@]13[C@]1(O[C@H]1C[C@@H]1C4=C(CC[C@@]13C)C(=O)OC4)[C@H]2O was read as SKOV3 invasion -2%.
`CCOC(=O)c1ccc(N2C(=O)c3n[nH]c(-c4cccs4)c3C2c2ccc(Cl)cc2Cl)cc1` (centres undefined) gave PMP22 txn prim inconclusive, p53null 39C kill 18µM*, S16 viability inconclusive, pS6 MEF inh inconclusive, p53null 32C tox inconclusive and SKOV3 invasion inactive.
`CC1=C(O)C(=O)C=C2C1=CC=C1[C@@]2(C)CC[C@@]2(C)[C@@H]3C[C@](C)(C(=O)O)CC[C@]3(C)CC[C@]12C` gave SKOV3 invasion 4.2µM*.
For N#C[C@H](O[C@@H]1O[C@H](CO[C@@H]2O[C@H](CO)[C@H](O)[C@H](O)[C@H]2O)[C@H](O)[C@H](O)[C@H]1O)c1ccccc1 the results were SKOV3 invasion -18%.

High-throughput results deposited in PubChem by National Center for Advancing Translational Sciences (NCATS).
